# Measurements: article PMC5540273 (PLoS ONE, 2017)
# Columns and labels:
# Settings in all cases: concentration: 1 μM, replicates: in singlicate; n = 1
# ERBB2 = system: ERBB2
# ERBB3 = system: ERBB3
# ERBB4 = system: ERBB4
# ERK1 = system: T1, ERK1
# T1 construct: gene MAPK3
# ERK2 = system: T2, ERK2
# T2 construct: gene MAPK1
# ERK3 = system: T3, ERK3
# T3 construct: gene MAPK6
# ERK4 = system: T4, ERK4
# T4 construct: gene MAPK4
# ERK5 = system: T5, ERK5
# T5 construct: gene MAPK7
# ERK8 = system: T6, ERK8
# T6 construct: gene MAPK15
# ERN1 = system: ERN1
# FAK = system: T7, FAK
# T7 construct: gene PTK2
# FER = system: FER
# FES = system: FES
# FGFR1 = system: FGFR1
# FGFR2 = system: FGFR2
# FGFR3 = system: FGFR3
# FGFR4 = system: FGFR4
# FGR = system: FGR
# FLT1 = system: FLT1
# FLT3-autoinhibited = system: FLT3-autoinhibited
# 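Note: KINOMEscan kinase panel screen.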
Structure (SMILES),%Inh (ERBB2),%Inh (ERBB3),%Inh (ERBB4),%Inh (ERK1),%Inh (ERK2),%Inh (ERK3),%Inh (ERK4),%Inh (ERK5),%Inh (ERK8),%Inh (ERN1),%Inh (FAK),%Inh (FER),%Inh (FES),%Inh (FGFR1),%Inh (FGFR2),%Inh (FGFR3),%Inh (FGFR4),%Inh (FGR),%Inh (FLT1),%Inh (FLT3-autoinhibited)
O=C(Nc1n[nH]c2cc(-c3cccc(F)c3F)ccc12)C1CC1 [SB-733894],0%,0%,27%,0%,0%,0%,0%,11%,28%,5%,3%,0%,53%,0%,0%,0%,0%,61%,0%,12%
Cc1c(Cn2ccn3c(=O)cc(N4CCOCC4)nc23)cccc1C(F)(F)F [GSK2289044],0%,0%,0%,0%,0%,0%,0%,0%,0%,3%,0%,7%,23%,0%,19%,28%,5%,14%,0%,0%
C[C@@H]1CCCCN1c1cc(-c2ccc3c(N)n[nH]c3c2)nc(N)n1 [GSK2258759],18%,0%,12%,8%,0%,5%,0%,0%,0%,0%,0%,0%,0%,0%,0%,7%,3%,17%,14%,0%
O=c1cc(N2CCOCC2)nc2n(Cc3cccc(Cl)c3Cl)ccn12 [GSK2286295],0%,0%,0%,0%,6%,0%,27%,0%,2%,0%,0%,12%,12%,0%,0%,5%,12%,16%,26%,0%
CS(=O)(=O)c1ccc(-c2nc3n(c2-c2ccncc2)CCC3)cc1 [SKF-105942],32%,0%,0%,0%,0%,0%,100%,0%,0%,18%,0%,1%,22%,0%,0%,2%,18%,43%,11%,0%
Cn1cncc1-c1ccc2ncnc(Nc3ccc(OCc4ccccc4)cc3)c2c1 [GW320571],99.4%,43%,61%,13%,10%,0%,0%,0%,25%,0%,0%,25%,0%,2%,13%,31%,14%,15%,27%,0%
Cc1cccc(-c2nc(C)cc(Nc3ccncc3)n2)n1 [GSK257997],28%,0%,30%,0%,0%,19%,100%,0%,0%,4%,0%,42%,0%,7%,14%,16%,0%,8%,32%,0%
Fc1cc(Cl)ccc1Nc1ccnc2cc(I)ccc12 [GW551191],32%,31%,30%,0%,0%,5%,24%,0%,0%,2%,0%,0%,0%,8%,18%,0%,5%,30%,30%,0%
Cc1ccc(NC(=O)Nc2cccc(Cl)c2)cc1-c1ccc(C(=O)Nc2ccncc2)cc1 [GSK1398468],24%,0%,7%,0%,0%,7%,3%,0%,0%,0%,0%,6%,9%,0%,0%,7%,5%,30%,25%,14%
CN1C(=O)C(Nc2ccc(Cl)c(C(=O)O)c2)=C(c2ccc(Cl)cc2)C1=O [SB-404290],0%,0%,8%,0%,0%,0%,0%,1%,0%,0%,7%,5%,0%,0%,0%,0%,0%,0%,0%,22%
CC(=O)Nc1nc2cnc(Nc3cc(NC(=O)c4cccc(CCC#N)c4)ccc3C)nc2s1,6%,7%,14%,0%,21%,4%,3%,3%,0%,0%,7%,0%,17%,9%,22%,17%,0%,21%,30%,5%
CCn1c(-c2ccccn2)nc2cnccc21 [SB-736398],26%,14%,0%,11%,0%,14%,6%,5%,37%,0%,0%,2%,30%,1%,48%,77%,1%,41%,21%,0%
O=C(Nc1n[nH]c2nc(-c3nccs3)c(Br)cc12)C1CC1 [SB-742251],2%,19%,0%,0%,11%,14%,16%,0%,84%,0%,0%,0%,12%,0%,0%,0%,10%,29%,36%,0%
COc1cc(Nc2nccc(N3CCC(NC(=O)Nc4cc(C)ccc4C)C3)n2)cc(OC)c1OC (stereo not drawn) [GSK1379762],11%,0%,0%,9%,0%,5%,4%,0%,41%,15%,0%,0%,0%,5%,11%,30%,0%,14%,22%,0%
Cc1cccc(-c2nc(-c3ccc(S(C)(=O)=O)cc3)sc2-c2ccnc(NCCc3ccccc3)c2)c1,0%,3%,0%,0%,0%,19%,7%,5%,14%,0%,0%,0%,0%,5%,1%,0%,0%,0%,18%,0%
COc1ccccc1-c1ccc2c(NC(=O)C3CC3)n[nH]c2n1 [SB-711239],0%,22%,23%,3%,3%,0%,0%,0%,0%,0%,0%,4%,22%,0%,12%,8%,10%,26%,6%,0%
COC(=O)c1c(-c2ccccc2)c2cc(C(=O)O)ccc2c(=O)n1Cc1ccccc1,0%,0%,2%,0%,16%,0%,0%,0%,0%,0%,0%,0%,0%,0%,3%,0%,0%,0%,7%,3%
Cl.c1ccc(-c2n[nH]cc2-c2ccnc(-c3ccc(CN4CCOCC4)cc3)c2)nc1 [GW776245],3%,52%,2%,0%,12%,0%,0%,9%,0%,0%,31%,3%,3%,0%,15%,20%,1%,22%,26%,0%
Cc1ccc(-c2cc(-c3c[nH]nc3-c3ccccn3)ccn2)cc1 [GW684088],43%,36%,0%,37%,0%,3%,18%,0%,0%,0%,0%,13%,21%,0%,0%,30%,9%,22%,5%,22%
COc1ccccc1CNC(=O)c1cc(C(=O)c2ccccc2C)c[nH]1 [GSK364507],21%,0%,30%,0%,2%,4%,13%,0%,0%,0%,0%,8%,0%,0%,16%,4%,11%,23%,18%,0%
Cc1cc(-c2ccc3c(c2)CC[C@@H](N[C@@H](C)c2ccccc2)C3)cnc1N.Cl [GW412617],0%,0%,0%,0%,12%,5%,0%,0%,29%,0%,0%,27%,0%,9%,16%,56%,19%,26%,34%,8%
